# Results from the supplement of paper PMC8728848.
# This excerpt belongs to a sample that is enriched for the strongest signals.
# B1: RS2L (Ralstonia solanacearum), B5RXL5_RALSO (protein)
# chain: MAQQGVFTLPANTSFGVTAFANAANTQTIQVLVDNVVKATFTGSGTSDKLLGSQVLNSGSGAIKIQVSVNGKPSDLVSNQTILANKLNFAMVGSEDGTDNDYNDGIAVLNWPLG
# B2: pullulanase (Streptococcus pyogenes), Q8KLP1 (protein)
# chain: MKKKVNQGSKRYQYLLKKWGIGFVIAATGTVMLGCIPSILTHQVAAKTIVGLARDEAQQGDGNAKSGDGFQSSSKEAKPVLDSSSANPASIAEHHLRMHFKTLPAGESLGSLGLWVWGDVDQPSKDWPNGAITMTKAKKDDYGYYLDVPLAAKHRQQVSYLINNKAGENLSKDQHIPLLTPKMNEVWIDENYHAHAYRPLKKGYLRINYHNQSGHYDNLAVWTFKDVKTPTTDWPNGLDLSHKGPYGAYVDVPLKEGANEIGFLILDKSKTGDAIKVQPKDYLFKELDNHTQVFVKDTDPKVYNNPYYIDQVSLKGAEQTTPNEIKAIFTTLDGLDEDAVKQNIKITDKAGKTVAIDELTLDKDKSVMTLKGDFKAQGAVYTVTFGEVSQVARQSWQLKDKLYAYDGELGATLAKDGSVDLALWSPSADSVKVVVYDKQDQTKVVGQADLTKSDKGVWRAHLTSDSVKGISDYTGYYYLYEITRGQEKVMVLDPYAKSLAAWNDATATDDIKTAKAAFIDPSKLGPTGLDFAKINNFKKREDAIIYEAHVRDFTSDKALEGKLTHPFGTFSAFVEQLDYLKDLGVTHVQLLPVLSYFYANELDKTRSTAYTSSDNNYNWGYDPQHYFALSGMYSANPNDPALRIAELKNLVNEIHKRGMGVIFDVVYNHTARTYLFEDLEPNYYHFMNADGTARESFGGGRLGTTHAMSRRILVDSITYLTREFKVDGFRFDMMGDHDAAAIEQAFKAAKAINPNTIMIGEGWRTYQGDEGKKEIAADQDWMKATNTVGVFSDDIRNTLKSGFPNEGTAAFITGGAKNLEGLFKTIKAQPSNFEADAPGDVVQYIAAHDNLTLHDVIAKSINKDPKVAEEEIHKRIRLGNTMILTAQGTAFIHSGQEYGRTKQLLNPDYKTKVSDDKVPNKATLIDAVAQYPYFIHDSYDSSDAVNHFDWAKATDSIAHPISNQTKAYTQGLIALRRSTDAFTKATKAEVDRDVTLITQAGQDGIQQEDLIMGYQTVASNGDRYAVFVNADNKTRKVVLPQAYRYLLGAQVLADAEQVGVTAIAKPKGVQFTKEGLTIDGLTALVLKVSSKTANPSQQKSQTDNHQTKTPDGSKDLDKSLMTRPKRAKTNQKLPKTGEAPSKGLLAAGVALLLLAISLLMKRQKD
# What was measured:
# Assay in all cases: glycan array binding signal (z-score within array); higher = stronger binding
# Details in all cases: glycan notation: IUPAC condensed, linker removed
# [1] = molecular target: Neu5Ac(a2-6)Gal(b1-4)GlcNAc(b1-2)Man(a1-3)Man(b1-4)GlcNAc(b1-4)GlcNAc
# Outline: (§1)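 Glycan array data came from 3228 arrays in the Consortium for Functional Glycomics database, and only arrays with an available protein sequence were kept. Glycan names were put into IUPAC-condensed notation, and columns mapping to the same glycan were averaged. The binding signal is a within-array Z-score, averaged across arrays of one protein sequence run at different concentrations or buffers and across linkers. A negative Z-score can be read as non-binding.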
# [2] = molecular target: Neu5Ac(a2-6)GalNAc
# Outline: as §1
# [3] = molecular target: Neu5Ac(a2-6)GalNAc(b1-4)GlcNAc
# Outline: as §1
# [4] = molecular target: Neu5Ac(a2-8)Neu5Ac(a2-8)Neu5Ac
# Outline: as §1
# [5] = molecular target: Neu5Ac(a2-8)Neu5Ac(a2-8)Neu5Ac(a2-8)Neu5Ac(a2-3)[GalNAc(b1-4)]Gal(b1-4)Glc
# Outline: as §1
# [6] = molecular target: Neu5Ac(b2-6)Gal(b1-4)GlcNAc
# Outline: as §1
# [7] = molecular target: Neu5Gc(a2-3)Gal(b1-4)GlcNAc
# Outline: as §1
# [8] = molecular target: Fuc(a1-2)Gal(b1-3)GlcNAc(b1-2)Man(a1-3)[Fuc(a1-2)Gal(b1-3)GlcNAc(b1-2)Man(a1-6)]Man(b1-4)GlcNAc(b1-4)[Fuc(a1-6)]GlcNAc
# Outline: as §1
# [9] = molecular target: Fuc(a1-2)Gal(b1-3)[Fuc(a1-4)]GlcNAc(b1-3)[Fuc(a1-3)[Gal(b1-4)]GlcNAc(b1-6)]Gal(b1-4)Glc
# Outline: as §1
# [10] = molecular target: Fuc(a1-2)Gal(b1-3)[Fuc(a1-4)]GlcNAc(b1-3)[Gal(b1-4)GlcNAc(b1-6)]Gal(b1-4)Glc
# Outline: as §1
# [11] = molecular target: Fuc(a1-2)Gal(b1-4)[Fuc(a1-3)]GlcNAc(b1-3)GalNAc
# Outline: as §1
# [12] = molecular target: Fuc(a1-2)[Gal(a1-3)]Gal(b1-4)Glc
# Outline: as §1
# [13] = molecular target: Fuc(a1-2)[Gal(a1-3)]Gal(b1-4)GlcNAc(b1-3)GalNAc
# Outline: as §1
# [14] = molecular target: Fuc(a1-2)[GalNAc(a1-3)]Gal
# Outline: as §1
# [15] = molecular target: Fuc(a1-2)[GalNAc(a1-3)]Gal(b1-3)GlcNAc(b1-3)GalNAc
# Outline: as §1
# [16] = molecular target: Fuc(a1-2)[GalNAc(a1-3)]Gal(b1-4)[Fuc(a1-3)]GlcNAc
# Outline: as §1
# [17] = molecular target: Fuc(a1-2)[GalNAc(a1-3)]Gal(b1-4)[Fuc(a1-3)]GlcNAc(b1-3)GalNAc
# Outline: as §1
# [18] = molecular target: Fuc(a1-2)[GalNAc(b1-3)]Gal
# Outline: as §1
# [19] = molecular target: Fuc(a1-3)[Gal(b1-4)]Glc6S
# Outline: as §1
# [20] = molecular target: Fuc(a1-3)[Gal(b1-4)]GlcNAc(b1-3)GalNAc
# Outline: as §1
# [21] = molecular target: Gal(b1-3)[Fuc(a1-4)]GlcNAc(b1-2)Man(a1-3)[Gal(b1-3)[Fuc(a1-4)]GlcNAc(b1-2)Man(a1-6)]Man(b1-4)GlcNAc(b1-4)GlcNAc
# Outline: as §1
# [22] = molecular target: Gal(b1-3)[Fuc(a1-4)]GlcNAc(b1-2)Man(a1-3)[Gal(b1-3)[Fuc(a1-4)]GlcNAc(b1-2)Man(a1-6)]Man(b1-4)GlcNAc(b1-4)[Fuc(a1-6)]GlcNAc
# Outline: as §1
# [23] = molecular target: Gal(b1-4)Glc6S
# Outline: as §1
# [24] = molecular target: Gal(b1-4)GlcNAc(b1-2)[Gal(b1-4)GlcNAc(b1-4)]Man(a1-3)[GlcNAc(b1-4)][Gal(b1-4)GlcNAc(b1-2)Man(a1-6)]Man(b1-4)GlcNAc(b1-4)GlcNAc
# Outline: as §1
# [25] = molecular target: Gal(b1-4)GlcNAc(b1-3)Gal(b1-4)[Fuc(a1-3)GlcNAc(b1-6)]Gal(b1-4)Glc
# Outline: as §1
# [26] = molecular target: Gal3S6S(b1-4)GlcNAc6S
# Outline: as §1
# [27] = molecular target: GalNAc(a1-3)GalNAc(b1-3)Gal(a1-4)Gal(b1-4)Glc
# Outline: as §1
# [28] = molecular target: GalNAc(b1-6)GalNAc
# Outline: as §1
# [29] = molecular target: Glc(a1-6)Glc(a1-6)Glc
# Outline: as §1
# [30] = molecular target: GlcA(b1-3)GlcNAc
# Outline: as §1
# [31] = molecular target: GlcNAc(a1-4)Gal(b1-4)GlcNAc(b1-3)Gal(b1-4)GlcNAc(b1-3)Gal(b1-4)GlcNAc
# Outline: as §1
# [32] = molecular target: GlcNAc(b1-2)Man(a1-3)[GlcNAc(b1-2)Man(a1-6)]Man(b1-4)GlcNAc(b1-4)GlcNAc
# Outline: as §1
# [33] = molecular target: GlcNAc(b1-3)Gal(b1-4)GlcNAc(b1-3)Gal(b1-4)GlcNAc
# Outline: as §1
# [34] = molecular target: GlcNAc(b1-3)GalNAc
# Outline: as §1
# [35] = molecular target: GlcNAc(b1-3)[GlcNAc(b1-4)][GlcNAc(b1-6)]GlcNAc
# Outline: as §1
# [36] = molecular target: Kdn(a2-3)Gal(b1-3)GlcNAc
# Outline: as §1
# [37] = molecular target: Man(a1-2)Man(a1-3)[Man(a1-2)Man(a1-6)]Man(a1-6)[Man(a1-2)Man(a1-2)Man(a1-3)]Man
# Outline: as §1
# [38] = molecular target: Man(b1-4)GlcNAc
# Outline: as §1
# [39] = molecular target: Neu5Ac(a2-3)Gal(b1-4)[Fuc(a1-3)]GlcNAc(b1-3)GalNAc
# Outline: as §1
# [40] = molecular target: Neu5Ac(a2-3)[GalNAc(b1-4)]Gal(b1-4)GlcNAc
# Outline: as §1
# [41] = molecular target: Neu5Ac(a2-6)Gal(b1-4)GlcNAc
# Outline: as §1
binder,measurement,setting,value
B1,glycan array binding signal (z-score),[1],-0.245
same,glycan array binding signal (z-score),[2],-0.244
same,glycan array binding signal (z-score),[3],-0.242
same,glycan array binding signal (z-score),[4],-0.243
same,glycan array binding signal (z-score),[5],-0.22
same,glycan array binding signal (z-score),[6],-0.252
same,glycan array binding signal (z-score),[7],-0.242
B2,glycan array binding signal (z-score),[8],1.26
same,glycan array binding signal (z-score),[9],4.09
same,glycan array binding signal (z-score),[10],-1.13
same,glycan array binding signal (z-score),[11],3.14
same,glycan array binding signal (z-score),[12],-0.403
same,glycan array binding signal (z-score),[13],-0.009
same,glycan array binding signal (z-score),[14],-0.236
same,glycan array binding signal (z-score),[15],2.51
same,glycan array binding signal (z-score),[16],-0.025
same,glycan array binding signal (z-score),[17],1.05
same,glycan array binding signal (z-score),[18],-0.628
same,glycan array binding signal (z-score),[19],-0.252
same,glycan array binding signal (z-score),[20],0.189
same,glycan array binding signal (z-score),[21],6.24
same,glycan array binding signal (z-score),[22],2.86
same,glycan array binding signal (z-score),[23],-0.375
same,glycan array binding signal (z-score),[24],0.829
same,glycan array binding signal (z-score),[25],-0.926
same,glycan array binding signal (z-score),[26],-0.367
same,glycan array binding signal (z-score),[27],-1.28
same,glycan array binding signal (z-score),[28],-0.145
same,glycan array binding signal (z-score),[29],2.49
same,glycan array binding signal (z-score),[30],2.61
same,glycan array binding signal (z-score),[31],0.594
same,glycan array binding signal (z-score),[32],-0.014
same,glycan array binding signal (z-score),[33],-1.14
same,glycan array binding signal (z-score),[34],0.154
same,glycan array binding signal (z-score),[35],-0.834
same,glycan array binding signal (z-score),[36],-0.039
same,glycan array binding signal (z-score),[37],0.204
same,glycan array binding signal (z-score),[38],0.398
same,glycan array binding signal (z-score),[39],2.87
same,glycan array binding signal (z-score),[40],-0.879
same,glycan array binding signal (z-score),[41],2.52
same,glycan array binding signal (z-score),[4],-0.738
